This is a sample that favours compounds with a hit; in the whole collection about 1.7% have one here.
PTHR1 ag = PTHR1 (human) receptor agonism | Q03431 | actives 0.075% (n = 410,000) | Potency, µM (titrated, usually from 115 µM), usual class: activators | AID 743266 | HEK293 GP2 PTHR1 cells, GloSensor cAMP luminescence, 1 h; note: nearly all actives have a fitted effect of over 55% in size
Target sequence (Q03431 whole entry, looked up): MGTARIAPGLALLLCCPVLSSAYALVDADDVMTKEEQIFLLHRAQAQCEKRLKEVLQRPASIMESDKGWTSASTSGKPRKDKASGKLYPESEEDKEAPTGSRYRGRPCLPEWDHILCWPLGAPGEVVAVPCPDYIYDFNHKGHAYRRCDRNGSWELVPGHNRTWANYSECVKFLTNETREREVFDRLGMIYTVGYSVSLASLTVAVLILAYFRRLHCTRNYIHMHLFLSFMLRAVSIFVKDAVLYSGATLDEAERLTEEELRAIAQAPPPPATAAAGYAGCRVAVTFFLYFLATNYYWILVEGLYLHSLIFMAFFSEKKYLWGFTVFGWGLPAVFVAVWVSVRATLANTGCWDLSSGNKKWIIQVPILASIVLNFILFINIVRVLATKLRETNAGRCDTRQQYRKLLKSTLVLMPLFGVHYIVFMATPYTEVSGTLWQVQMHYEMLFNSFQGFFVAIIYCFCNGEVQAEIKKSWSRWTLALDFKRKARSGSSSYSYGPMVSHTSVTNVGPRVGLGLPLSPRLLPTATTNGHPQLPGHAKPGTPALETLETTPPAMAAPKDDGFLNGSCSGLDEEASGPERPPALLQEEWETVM
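HEK-293-derived GP2 cells expressing PTHR1 and a GloSensor cAMP reporter, 3,000/well, plated overnight, given luciferin plus IBMX (each 0.5 mM as added) for 1 h at 37 °C, then compound for 1 h at 37 °C. Luminescence was read after 15 min at room temperature.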
GLP-1R inv ag = inverse agonists of human GLP-1 receptor | P43220 | HEK293 GLP-1R CRE-luciferase, luminescence, 24 h; GLP-1R form is constitutively active | Potency, µM (doses to about 38.3 µM), hits mostly inhibitors | actives 1.6% (n = 410,000); note: nearly all actives have a fitted effect of over 55% in size
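Assay principle: reduced luminescence from a cAMP-responsive reporter in HEK293 cells co-expressing a constitutively active GLP-1R. Conditions: 24 hr compound incubation, 37 deg C, 5% CO2.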
GLP1R ag = agonists of human GLP-1 receptor; P43220; HEK293 GLP-1R CRE-luciferase, luminescence, 4-6 h; cells express a hypersensitive GLP-1R form; Potency, µM (series often up to 45.6 µM), actives largely listed as activators; actives 0.007% (n = 380,000)
HEK293 tox = cytotoxicity counter-screen for GLP-1 receptor inverse agonists. HEK293 cAMP-luciferase reporter cells, luminescence, 24 h. Potency, µM (top dose mostly 38.3 µM), usual class: inhibitors. actives 0.13% (n = 410,000);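 note: loss of luciferase light is scored as toxicity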
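Quantitative HTS format, 1536 wells, 200 cells/uL seeded. Compounds: 23 nL, 24 h, 37 °C. Detection: luciferase reagent, luminescence at 12 min RT; decreased signal taken as cytotoxic.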
Of the large screens only hits and unclear results are named; the others gave an inactive call. Calls come from the whole dose curve; as a rule, active = well fitted curve in the direction sought with a large enough effect; inconclusive = small, poorly fitted or top-dose-only effect, or another doubt; inactive = no such curve, though single readings can be large; an effect the other way counts as inactive or inconclusive.

CN(C)S(=O)(=O)Oc1ccsc1C(=O)Nc1cccc(Cl)c1	none
Clc1ccc(/C=N/NC(=Nc2ccccc2)c2ccccn2)c(Cl)c1	HEK293 tox 10µM
Cc1cc(/C=C\c2ccc3cc(N(C)C)ccc3[n+]2C)c(C)n1-c1ccccc1	GLP-1R inv ag 2µM, HEK293 tox inconclusive
Cc1nc(N2CCC(C)CC2)c2nnn(Cc3ccccc3)c2n1	GLP-1R inv ag 10µM
CN(C)C1(CNC(=O)c2cccc(S(=O)(=O)NCc3ccccc3)c2)CCCCC1	PTHR1 ag 32µM, GLP-1R inv ag inconclusive
O=S(=O)(Nc1cccc(-c2ccc(N3CCOCC3)nn2)c1)c1ccc(F)c(C(F)(F)F)c1	GLP-1R inv ag inconclusive, HEK293 tox inconclusive (no result: GLP1R ag)
Cc1cc(NC(=O)Nc2ccc(Cl)c(Cl)c2)no1	GLP-1R inv ag inconclusive
COc1ccc(S(=O)(=O)N2CCCCCC2)cc1C(=O)N(C)CC(=O)Nc1ccc(Cl)c(Cl)c1	GLP-1R inv ag 10µM
COc1ccc(OC)c(NC(=O)c2nc(SCc3ccccc3F)ncc2Cl)c1	PTHR1 ag inconclusive (no result: GLP1R ag)
Cc1ccc(N2CCN(S(=O)(=O)N3CCCCC3)CC2)cc1Cl	none
O=C(CSc1nnc(-c2cccs2)n1CC1CCCO1)N1CCCC1 (stereo unspecified)	none
Cc1cccc(/C=c2\s/c(=C\C(=O)C(C)(C)C)[nH]c2=O)c1	GLP-1R inv ag 8.91µM, HEK293 tox inconclusive
CCN1CCN(C(=O)c2ccc3c(c2)c(C)c(C)n3Cc2ccccc2)CC1	none
CC(C(=O)Nc1ccc2c(c1)OCO2)N(c1ccc(Cl)cc1)S(C)(=O)=O (stereo unspecified)	GLP-1R inv ag 10µM
COc1ccc(C(=O)COC(=O)Cc2c[nH]c3ccccc23)c(OC)c1	GLP-1R inv ag inconclusive
CCn1c(C(=O)NCc2ccccc2Br)cc2oc3ccccc3c21	GLP-1R inv ag inconclusive (no result: GLP1R ag)
C[C@H](O)[C@@H]1CN2CCc3c([nH]c4ccccc34)[C@@H]2C[C@@H]1N(C)C(=O)Nc1cc(Cl)cc(Cl)c1	GLP-1R inv ag inconclusive
Cc1cc(C)c2nc(N(CCCN(C)C)C(=O)c3ccc4c(c3)CCCC4)sc2c1	GLP-1R inv ag 4.47µM, HEK293 tox inconclusive
Cc1ccc(NC(=O)C2(NC(=O)c3cccc(N4C(=O)CSC4c4ccccc4)c3)CCCCC2)cc1 (stereo unspecified)	GLP-1R inv ag 6.3µM
Cc1ccc(S(=O)(=O)Nc2ccccc2CNc2ccc(Br)cn2)cc1	GLP-1R inv ag inconclusive
CSCCC1NC(=O)N(C(C)C(=O)Nc2cc(Cl)cc(Cl)c2)C1=O (stereo unspecified)	GLP-1R inv ag 11µM
Nc1ccc2nc(-c3ccccc3)sc2c1	GLP-1R inv ag 8.9µM
S=C(NCc1cccnc1)Nc1cc(Cl)cc(Cl)c1	GLP-1R inv ag 10µM
CCOC(=O)c1cc(-c2ccc(F)cc2)n(CCC(=O)NC2CCN(Cc3ccccc3)CC2)c1C	GLP-1R inv ag 7.9µM, HEK293 tox inconclusive
O=C(NCCc1ccccc1)C1CCCN(c2nc3ccccc3s2)C1 (stereo unspecified)	GLP-1R inv ag 10µM
CNC(=O)COc1ccc(NC(=O)CCn2nc(-c3ccc(C)cc3)c3ccccc3c2=O)cc1	none (no result: GLP1R ag)
CCN(c1ccccc1)S(=O)(=O)c1ccc(OC)c(NC(=O)Cc2ccc(F)cc2)c1	GLP-1R inv ag inconclusive
CCOc1cc(/C=C2\CCC/C(=C\c3cc(Cl)c(O)c(OCC)c3)C2=O)cc(Cl)c1O	GLP-1R inv ag 10µM, HEK293 tox 11µM
Cc1ccccc1C(=O)Nc1ccc(S(=O)(=O)N2CCC(c3nc4ccccc4s3)CC2)cc1	none (no result: GLP1R ag)
CCOc1ccc(-n2c(=O)c3c(C)c(C(=O)N(C)C)sc3n(Cc3cc(C)ccc3C)c2=O)cc1	PTHR1 ag inconclusive (no result: GLP1R ag)
COC(=O)c1ccc(NC(=O)C2CC3CCC2C3)cc1 (stereo unspecified)	none
Cn1nc(C(C)(C)C)c([N+](=O)[O-])c1C(=O)NCCO	none
CC1CCN(C(=S)NC(=O)c2ccccc2)CC1	GLP-1R inv ag inconclusive, HEK293 tox inconclusive
N#Cc1ccccc1NC(=O)CN(Cc1ccccc1)Cc1ccccc1	GLP-1R inv ag 7.1µM
O=C(Nc1nc2ccccc2[nH]1)c1ccc(OC(F)F)cc1	GLP-1R inv ag inconclusive
CCCSc1ncc(Cl)c(C(=O)Nc2ccc(OC)cc2OC)n1	none (no result: GLP1R ag)
Cc1cc(C)cc(NC(=O)C2C3C=CC4(O3)C2C(=O)N(CCN2CCCCC2)C4C(=O)NC2CCCCC2)c1 (stereo unspecified)	none
CC(=O)Nc1sc2c(c1CN1CCCC1)CCCC2	none
Cc1nc(C)c(C(=O)Nc2ncc([N+](=O)[O-])s2)o1	GLP-1R inv ag 3.98µM
COc1ccc(CNC(=O)C2(c3ccc(Cl)cc3)CC2)cc1	GLP-1R inv ag 10µM
CCCN(CCC)c1ncnc2c1cnn2-c1ccc(OC)cc1	GLP-1R inv ag 10µM
CC(NC(=O)CCC(=O)NC(C)C1COc2ccccc2O1)C1COc2ccccc2O1 (stereo unspecified)	GLP-1R inv ag 8.91µM
CN(C)c1cc(N/N=C/c2ccc(Cl)cc2)nc(N(C)C)n1	GLP-1R inv ag 2.51µM, HEK293 tox inconclusive
Cc1ccc(-n2nc3c(=O)n(CCCC(=O)NCc4cccc(Cl)c4)nc(C)c3c2C)cc1	GLP-1R inv ag 11µM
COc1ccc(-c2nc(Cn3c(SCc4ccc(F)cc4)nc4cccnc43)c(C)o2)cc1	none (no result: GLP1R ag)
O=C(Cn1cnc2onc(-c3ccc(F)cc3)c2c1=O)Nc1ccc(F)c(Cl)c1	none
CN(C)CCCN(C(=O)CCOc1ccccc1)c1nc2ccc(F)cc2s1	GLP-1R inv ag inconclusive, HEK293 tox 10µM
COCCn1c(C)cc(O)c(C(c2ccccc2)N2CCC(C)CC2)c1=O (stereo unspecified)	none (no result: GLP1R ag)
Cc1noc(C)c1-c1ccc(C(=O)Nc2ccc(C(C)C)cc2)c2occc12	GLP-1R inv ag 4.47µM
CC(C)CC1NC(=O)N(CC(=O)N2c3ccccc3NC(=O)C2(C)C)C1=O (stereo unspecified)	none
CC1Cc2cc(S(=O)(=O)CCC(=O)Nc3ccc(F)cc3)ccc2N1C(=O)C1CC1 (stereo unspecified)	none (no result: GLP1R ag)
Cc1ccc(C2=Nc3ccccc3N(CC(=O)NCc3ccccc3Cl)C(=O)C2)cc1C	GLP-1R inv ag inconclusive (no result: GLP1R ag)
CC(C)OC(=O)CSc1nc(Cc2ccccc2)nc2ccccc12	GLP-1R inv ag 13µM
O=C(Cc1c[nH]c2ccccc12)OCC(=O)c1ccccc1	GLP-1R inv ag 13µM
Cc1ccc(CNC(=O)c2ccc3c(c2)nc(C)n3-c2cccc(F)c2)cc1	GLP-1R inv ag inconclusive (no result: GLP1R ag)
COc1ccc(-c2cccc3c2C2CC3CCN2C(=O)OCc2ccccc2)cc1 (stereo unspecified)	GLP-1R inv ag 22µM
O=S(=O)(c1ccccc1)N1CCN(C(=S)Nc2ccc(F)cc2)CC1	none
C/C(=N\Nc1cc(N2CCCCC2)nc(C)n1)c1ccc(Br)cc1	GLP-1R inv ag 10µM, HEK293 tox inconclusive
Clc1ccc(-n2nnc(-c3nccs3)n2)cc1Cl	none
O=C(CN1CCN(S(=O)(=O)N2CCCCC2)CC1)Nc1ccc(Cl)c(Cl)c1	GLP-1R inv ag 8.91µM
Oc1ccc(N=Nc2ccc3c(c2)OCCO3)c2ncccc12	GLP-1R inv ag inconclusive, HEK293 tox 10µM
